Test results as given in PubChem BioAssay (NCATS).
Records with an inconclusive call do not appear. Active and inactive are the calls of the source. Calls follow the shape of the dose curve; as a rule, active = well fitted inhibition curve with a large enough effect; inconclusive = small, poorly fitted or top-dose-only effect; inactive = flat fitted curve, though single readings scatter.

The compounds below were run on CP286 (assay: qHTS profiling for inhibitors of Plasmodium falciparum proliferation (AID 504749; also: nearly all actives have a fitted effect of over 60% in size;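 as to activity, negative = inhibition: 0% = DMSO vehicle and full inhibition = artemisinin control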)). Details: P. falciparum in erythrocytes, SYBR Green DNA, 72 h; series mostly up to 12.8 µM; activity, negative = inhibition: at the top concentration.
Summary of the method: (§1)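 Each compound contacts P. falciparum-infected red blood cells for 72 h at 37 C; lysis buffer (Tris, EDTA, saponin, Triton X, SYBR Green I) is added and fluorescence measured next morning; values normalized to controls.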
Potency is read from the fitted curve at half-maximal effect.

activity, negative = inhibition, inactive:
CC1(C)S[C@H]2C(NC(=O)[C@@H](N)c3ccc(O)cc3)C(=O)N2[C@@H]1C(=O)O (stereo partly drawn) -2.72% [at 28.7 µM]
CN(C)CCc1c[nH]c2ccc(CC3COC(=O)N3)cc12 (stereo not drawn) 1.1% [at 28.7 µM]
C[C@@]12CCC(=O)C=C1C=CC1C2CC[C@]2(C)C1CC[C@@]21CCC(=O)O1 (stereo partly drawn) -8.81% [at 28.7 µM]
CC(C)Oc1ccc2c(=O)cc(-c3ccccc3)oc2c1 -21.3% [at 28.7 µM]
CCCCCCCCCc1ccc(OCCOCCOCCOCCOCCOCCOCCOCCOCCO)cc1 -25% [at 28.7 µM]
CC(=O)O[C@@]1(C(C)=O)CCC2C3CC(C)C4=CC(=O)CC[C@@]4(C)C3CC[C@]21C (stereo partly drawn) -28.7% [at 28.7 µM]
N[C@@H]1C(O)OC(CO)C(O)C1O (stereo partly drawn) -2.65% [at 28.7 µM]
C=Cc1c(C)/c2[n-]/c1=C\c1[n-]c(c(CC)c1C)/C=c1\[n-]c3c(c1C)C(=O)C(C(=O)[O-])C=3c1[n-]c(c(C)c1CCC(=O)[O-])\C=2.[Cu].[Na+].[Na+] (stereo not drawn) -2.15% [at 28.7 µM]
CC(=O)[C@]1(O)CCC2C3C=C(Cl)C4=CC(=O)C5CC5[C@@]4(C)C3CC[C@]21C (stereo partly drawn) 0.427% [at 28.7 µM]
C[C@@]12C=CC(=O)C=C1CCC1C3CC(O)[C@@](O)(C(=O)CO)[C@]3(C)CC(O)[C@]12F (stereo partly drawn) -1.97% [at 28.7 µM]
CCC1OC(=O)C(C)[C@@H](O[C@H]2C[C@@](C)(OC)C(O)C(C)O2)C(C)[C@@H](O[C@@H]2OC(C)CC(N(C)C)C2O)[C@@](C)(O)CC(C)C(=O)[C@@H](C)C(O)[C@]1(C)O (stereo partly drawn) -13.5% [at 28.7 µM]
CC1C2CCC3C4CC=C5CC(N(C)C)CC[C@@]5(C)C4CC[C@@]32CN1C (stereo partly drawn) -8.14% [at 28.7 µM]
CCC(C)C(=O)OC1CC(O)C=C2C=CC(C)C(CCC(O)CC(O)CC(=O)O)C21 (stereo not drawn) -0.236% [at 28.7 µM]
OCC1OC(n2cnc3c(=S)nc[nH]c32)C(O)C1O (stereo not drawn) -12.2% [at 28.7 µM]

Potency, active:
CCC1OC(=O)CC(O)C(C)[C@@H](O[C@@H]2OC(C)[C@H](O[C@@H]3C[C@@](C)(O)C(O)C(C)O3)C(N(C)C)C2O)[C@H](CC=O)CC(C)C(=O)/C=C/C(C)=C/[C@@H]1COC1OC(C)C(O)C(OC)[C@@H]1OC (stereo partly drawn) 1 µM
CO[C@]12C(COC(N)=O)C3=C(C(=O)C(C)=C(N)C3=O)N1CC1NC12 (stereo partly drawn) 0.501 µM

Each compound was assayed on CP291 in the same assay as above. Details: P. falciparum in erythrocytes, SYBR Green DNA, 72 h; series mostly up to 12.8 µM; activity, negative = inhibition: at the top concentration.
Summary of the method: as §1

activity, negative = inhibition, inactive:
CC1(C)S[C@H]2C(NC(=O)[C@@H](N)c3ccc(O)cc3)C(=O)N2[C@@H]1C(=O)O (stereo partly drawn) -1.05% [at 28.7 µM]
CN(C)CCc1c[nH]c2ccc(CC3COC(=O)N3)cc12 (stereo not drawn) -7.3% [at 28.7 µM]
C[C@@]12CCC(=O)C=C1C=CC1C2CC[C@]2(C)C1CC[C@@]21CCC(=O)O1 (stereo partly drawn) 1.39% [at 28.7 µM]
CC(C)Oc1ccc2c(=O)cc(-c3ccccc3)oc2c1 -10.7% [at 28.7 µM]
CCCCCCCCCc1ccc(OCCOCCOCCOCCOCCOCCOCCOCCOCCO)cc1 -15.5% [at 28.7 µM]
CC(=O)O[C@@]1(C(C)=O)CCC2C3CC(C)C4=CC(=O)CC[C@@]4(C)C3CC[C@]21C (stereo partly drawn) 2.61% [at 28.7 µM]
N[C@@H]1C(O)OC(CO)C(O)C1O (stereo partly drawn) -2.09% [at 28.7 µM]
CC(=O)OCC(=O)[C@@]12OC3(CCCC3)OC1CC1C3CCC4=CC(=O)C=C[C@@]4(C)[C@]3(F)C(O)C[C@]12C (stereo partly drawn) -20.1% [at 28.7 µM]
C=Cc1c(C)/c2[n-]/c1=C\c1[n-]c(c(CC)c1C)/C=c1\[n-]c3c(c1C)C(=O)C(C(=O)[O-])C=3c1[n-]c(c(C)c1CCC(=O)[O-])\C=2.[Cu].[Na+].[Na+] (stereo not drawn) -8.66% [at 28.7 µM]
CC(=O)[C@]1(O)CCC2C3C=C(Cl)C4=CC(=O)C5CC5[C@@]4(C)C3CC[C@]21C (stereo partly drawn) -0.932% [at 28.7 µM]
COC1OC(CO)C(OC2OC(C(=O)O)C(OC3OC(COS(=O)(=O)O)C(OC4OC(C(=O)O)C(OC5OC(CO)C(OC6OC(C(=O)O)C(OC7OC(COS(=O)(=O)O)C(OC8OC(C(=O)O)=C[C@H](O)C8OS(=O)(=O)O)C(O)C7NC(C)=O)[C@@H](O)C6O)C(O)C5NC(C)=O)[C@@H](O)C4O)C(O)C3NC(C)=O)[C@@H](O)C2O)C(O)C1NC(C)=O (stereo partly drawn) -7.66% [at 28.7 µM]
C[C@@]12C=CC(=O)C=C1CCC1C3CC(O)[C@@](O)(C(=O)CO)[C@]3(C)CC(O)[C@]12F (stereo partly drawn) -2.49% [at 28.7 µM]
CCC1OC(=O)C(C)[C@@H](O[C@H]2C[C@@](C)(OC)C(O)C(C)O2)C(C)[C@@H](O[C@@H]2OC(C)CC(N(C)C)C2O)[C@@](C)(O)CC(C)C(=O)[C@@H](C)C(O)[C@]1(C)O (stereo partly drawn) 4.4% [at 28.7 µM]
CC1C2CCC3C4CC=C5CC(N(C)C)CC[C@@]5(C)C4CC[C@@]32CN1C (stereo partly drawn) 0.841% [at 28.7 µM]
COC1CC(O[C@H]2/C(C)=C/CC3CC(C[C@]4(CCC(C)C(C5CCCCC5)O4)O3)OC(=O)[C@H]3C=C(C)/C(=N/O)C4OC/C(=C\C=C\[C@@H]2C)[C@@]43O)OC(C)C1O (stereo partly drawn) -15.8% [at 28.7 µM]
CCC(C)C(=O)OC1CC(O)C=C2C=CC(C)C(CCC(O)CC(O)CC(=O)O)C21 (stereo not drawn) 6.55% [at 28.7 µM]
OCC1OC(n2cnc3c(=S)nc[nH]c32)C(O)C1O (stereo not drawn) -12.5% [at 28.7 µM]
